In the supplement of paper PMC7858590:

system: human monocyte-derived macrophages (polarized); experiment: cell shape (eccentricity) Z-score vs DMSO control; higher = more elongated, M2-like morphology; details: 5 µM; 24 h; macrophage state: M1-polarized (IFNg + TNFa), cytokines present during treatment
Description: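 Primary-screen hits were rescreened on polarized hMDMs with the differentiating cytokines (IL-4 + IL-13 or IFNg + TNFa) kept in the medium during treatment with compound at 5 uM for 24 h. The eccentricity Z-score vs DMSO wells is averaged over experiments.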

Compared with O=C(c1ccc(/C=C/c2n[nH]c3ccccc23)cc1)N1CCNCC1, Cc1[nH]c2ccccc2c1CCNCc1ccc(/C=C/C(=O)NO)cc1 is lower in “cell shape (Z-score)” value: 28.4 for the first, 6.17 for the second.

Going from Nc1nc(N)c2nc(-c3cccc(O)c3)c(-c3cccc(O)c3)nc2n1 to CN(C)C(=O)n1nnnc1Cc1ccc(-c2ccccc2)cc1, the “cell shape (Z-score)” value rises from 2.64 to 10.3.

Compared with Cc1cc(O)cc(=O)o1, COc1c(OC)c2occc2c2oc(=O)ccc12 is lower in “cell shape (Z-score)” value: 7.71 for the first, -1.24 for the second.

First: C[C@H]1[C@H](NC(=O)/C(=N\OC(C)(C)C(=O)O)c2csc(N)n2)C(=O)N1S(=O)(=O)O
Second: CCOC(=O)N[C@@H]1CC[C@@H]2[C@@H](C1)C[C@H]1C(=O)O[C@H](C)[C@H]1[C@H]2/C=C/c1ccc(-c2cccc(F)c2)cn1
The “cell shape (Z-score)” value of the first is lower: 0.443 for the first, 5.58 for the second.

Compared with N#CC[C@H](C1CCCC1)n1cc(-c2ncnc3[nH]ccc23)cn1, COc1cc2c(Oc3ccc4[nH]c(C)cc4c3F)ncnc2cc1OCCCN1CCCC1 is higher in “cell shape (Z-score)” value: 1.19 for the first, 12.3 for the second.

Going from NC(=O)C1CCCc2c1[nH]c1ccc(Cl)cc21 (stereo not given) to CC(C)C[C@H](NC(=O)CNC(=O)c1cc(Cl)ccc1Cl)B(O)O, the “cell shape (Z-score)” value rises from -2.04 to 0.365.

Going from CC1(C)CCC(c2ccc(Cl)cc2)=C(CN2CCN(c3ccc(C(=O)NS(=O)(=O)c4ccc(N[C@H](CCN5CCOCC5)CSc5ccccc5)c(S(=O)(=O)C(F)(F)F)c4)cc3)CC2)C1 to CN(C)CC[C@H](CSc1ccccc1)Nc1ccc(S(=O)(=O)NC(=O)c2ccc(N3CCN(Cc4ccccc4-c4ccc(Cl)cc4)CC3)cc2)cc1[N+](=O)[O-], the “cell shape (Z-score)” value falls from 4.31 to 0.862.

First: CCn1c(=O)c2c(nc(/C=C/c3ccc(OC)c(OC)c3)n2C)n(CC)c1=O
Second: COc1cc2ncn(-c3cc(OCc4ccccc4C(F)(F)F)c(C(N)=O)s3)c2cc1OC
The “cell shape (Z-score)” value of the first is lower: 3.19 for the first, 13.5 for the second.

First: CC(C(=O)Nc1cccc(/N=C/c2c(O)ccc3ccccc23)c1)c1ccccc1 (stereo not given)
Second: O=C(/C=C/c1cccc(S(=O)(=O)Nc2ccccc2)c1)NO
The “cell shape (Z-score)” value of the first is higher: 3.72 for the first, -3.19 for the second.

Going from COc1cc(Nc2ncc(F)c(Nc3ccc4c(n3)NC(=O)C(C)(C)O4)n2)cc(OC)c1OC to COc1cc2c(cc1-c1c(C)noc1C)ncc1[nH]c(=O)n([C@H](C)c3ccccn3)c12, the “cell shape (Z-score)” value rises from -14.9 to -12.4.

Compared with Cn1cc(C2=C(c3cn(CCCSC(=N)N)c4ccccc34)C(=O)NC2=O)c2ccccc21, CCCCCCN(CCCCCC)C(=O)Cc1c(-c2ccc(F)cc2)[nH]c2ccccc12 is lower in “cell shape (Z-score)” value: 17.6 for the first, -4.11 for the second.

Going from N[C@@H](CC(=O)N1CCn2c(nnc2C(F)(F)F)C1)Cc1cc(F)c(F)cc1F to C[C@H](CO)N1C[C@H](C)[C@H](CN(C)C(=O)Nc2cc(F)ccc2F)Oc2cc(C#CC3CCCC3)ccc2S1(=O)=O, the “cell shape (Z-score)” value falls from 2.26 to -2.86.

Going from CO[C@H]1C[C@H](O[C@@H]2/C(C)=C/C[C@@H]3C[C@@H](C[C@]4(CC[C@H](C)[C@@H](C5CCCCC5)O4)O3)OC(=O)[C@@H]3C=C(C)/C(=N/O)[C@H]4OC/C(=C\C=C\[C@@H]2C)[C@]43O)O[C@@H](C)[C@@H]1O to COc1ccc2c(c1OC)CN(C)CCc1cc3c(cc1C(=O)C2)OCO3, the “cell shape (Z-score)” value falls from 17.6 to -5.59.

same assay, conditions: 5 µM; 24 h; macrophage state: M2-polarized (IL-4 + IL-13), cytokines present during treatment

Compared with COCCCC/C(=N\OCCN)c1ccc(C(F)(F)F)cc1, N#CN=C(NCCCCCCOc1ccc(Cl)cc1)Nc1ccncc1 is higher in “cell shape (Z-score)” value: -6 for the first, -5.22 for the second.

Compared with CC(=O)O[C@@H]1C[C@H]2C(C)(C)C(=O)C=C[C@]2(C)[C@H]2CC[C@@]3(C)[C@H](c4ccoc4)OC(=O)[C@H]4O[C@]43[C@@]21C, O=C(O)CC[C@H]1CC[C@@](c2cc(F)ccc2F)(S(=O)(=O)c2ccc(Cl)cc2)CC1 is higher in “cell shape (Z-score)” value: -8.96 for the first, 4.15 for the second.

Compared with CCCc1c(OCC(O)COc2ccc3c(=O)cc(C(=O)O)oc3c2CCC)ccc(C(C)=O)c1O (stereo not given), COc1cc(O)c2c(=O)c(OC)c(-c3ccc(OC)c(OC)c3)oc2c1 is lower in “cell shape (Z-score)” value: -2.27 for the first, -8.25 for the second.

Compared with Cc1cc2nc3c(=O)[nH]c(=O)nc-3n(C)c2cc1C=O, O=C1c2ccccc2-c2nc3nonc3nc21 is lower in “cell shape (Z-score)” value: 6.26 for the first, -2.4 for the second.

Compared with O=C(Nc1ccc([N+](=O)[O-])cc1Cl)c1cc(Cl)ccc1O [Niclosamide.2mM], O=C(O)CN1C(=O)c2cccc3cccc(c23)C1=O is higher in “cell shape (Z-score)” value: -6.52 for the first, 9.63 for the second.

Compared with Cc1cc(C(C)(C)CC(C)(C)C)ccc1OCCOCC[N+](C)(C)Cc1ccccc1, CCC[C@H](NC(=O)/C(C#N)=C/c1cccc(Br)n1)c1ccccc1 is higher in “cell shape (Z-score)” value: -3.9 for the first, -2.53 for the second.

Compared with CC1Nc2ccc(Cl)cc2S(=O)(=O)N1 (stereo not given), Cc1nc(Nc2n[nH]c3c2CN(C(=O)N[C@H](CN(C)C)c2ccccc2)C3(C)C)c2sccc2n1 is lower in “cell shape (Z-score)” value: -1.89 for the first, -7.51 for the second.
